In all, about 69,000 compounds went through this assay and fewer than 10 were called active. Another 100% or so got no clear call; they are omitted. The rule behind the calls is not given here. Some of the results follow.
molecular target: UDP-N-acetylglucosamine--peptide N-acetylglucosaminyltransferase 110 kDa subunit (Homo sapiens) (UniProt O15294); experiment: O-Glc NAc Transferase (sOGT); conditions: sOGT fluorescence polarization UDP-GlcNAc probe displacement
From the text: NIH Molecular Libraries Screening Centers Network [MLSCN]
NIH Chemical Genomics Center [NCGC]
Suzanne Walker [Harvard Medical School]
OGT is the sole enzyme that mediates the attachment of O-GlcNAc groups to serine and threonine residues in the nucleus and cytoplasm of eukaryotic cells, and no specific inhibitors are known. This type of glycosylation is involved in signal transduction and plays a key role in many essential cellular processes. High O-GlcNAc levels have been correlated to insulin resistance and type 2 diabetes. In addition to elucidating the role of O-GlcNAc in cellular processes, inhibitors of OGT might be useful in studying and perhaps treating type 2 diabetes. Since HTS-amenable direct assay for OGT activity is currently unavailable, a simpler substrate-displacement screen was performed. The signal measured is based on the change in fluorescence polarization of a fluorescein-labeled UDP-GlcNAc upon displacement from its complex with OGT. Recombinant truncated version of the enzyme, sOGT, as well as labeled probe, were made available by Suzanne Walker and Benjamin Gross, Harvard Medical School.
NCGC Assay Protocol Summary:
20 mM phosphate buffer, pH 8.0, 0.01% Tween-20, 500 uM THP (Tris (hydroxypropyl) phosphine).
50 nM/1.5 uM sOGT /100 uM UDP in columns 3 and 4 as negative control (full inhibition of binding, 0 % activity).
50 nM probe/1.5 uM sOGT in columns 1, 2, 5-48. Titration of UDP control (from 40 mM, then 1:2) pin-transferred to column 2. Column 1 is neutral (100% activity).
Three uL of reagents were dispensed to 1536-well Greiner black plates. Compounds and controls (20 nL) were transferred via Kalypsys PinTool. The plates were incubated for 15 min at room temperature, and then read on ViewLux (Perkin-Elmer) High-throughput CCD imager using fluorescein polarization filter set and 45 seconds exposure time. During dispense, reagent bottles were kept submerged into 4 deg C water bath and all liquid lines were covered with aluminum foil to minimize probe and protein degradation.
Keywords: NIH Roadmap, MLSCN, MLI, MLSMR, sOGT, qHTS, NCGC

Sequence of UDP-N-acetylglucosamine--peptide N-acetylglucosaminyltransferase 110 kDa subunit (Homo sapiens) (O15294 whole entry, looked up): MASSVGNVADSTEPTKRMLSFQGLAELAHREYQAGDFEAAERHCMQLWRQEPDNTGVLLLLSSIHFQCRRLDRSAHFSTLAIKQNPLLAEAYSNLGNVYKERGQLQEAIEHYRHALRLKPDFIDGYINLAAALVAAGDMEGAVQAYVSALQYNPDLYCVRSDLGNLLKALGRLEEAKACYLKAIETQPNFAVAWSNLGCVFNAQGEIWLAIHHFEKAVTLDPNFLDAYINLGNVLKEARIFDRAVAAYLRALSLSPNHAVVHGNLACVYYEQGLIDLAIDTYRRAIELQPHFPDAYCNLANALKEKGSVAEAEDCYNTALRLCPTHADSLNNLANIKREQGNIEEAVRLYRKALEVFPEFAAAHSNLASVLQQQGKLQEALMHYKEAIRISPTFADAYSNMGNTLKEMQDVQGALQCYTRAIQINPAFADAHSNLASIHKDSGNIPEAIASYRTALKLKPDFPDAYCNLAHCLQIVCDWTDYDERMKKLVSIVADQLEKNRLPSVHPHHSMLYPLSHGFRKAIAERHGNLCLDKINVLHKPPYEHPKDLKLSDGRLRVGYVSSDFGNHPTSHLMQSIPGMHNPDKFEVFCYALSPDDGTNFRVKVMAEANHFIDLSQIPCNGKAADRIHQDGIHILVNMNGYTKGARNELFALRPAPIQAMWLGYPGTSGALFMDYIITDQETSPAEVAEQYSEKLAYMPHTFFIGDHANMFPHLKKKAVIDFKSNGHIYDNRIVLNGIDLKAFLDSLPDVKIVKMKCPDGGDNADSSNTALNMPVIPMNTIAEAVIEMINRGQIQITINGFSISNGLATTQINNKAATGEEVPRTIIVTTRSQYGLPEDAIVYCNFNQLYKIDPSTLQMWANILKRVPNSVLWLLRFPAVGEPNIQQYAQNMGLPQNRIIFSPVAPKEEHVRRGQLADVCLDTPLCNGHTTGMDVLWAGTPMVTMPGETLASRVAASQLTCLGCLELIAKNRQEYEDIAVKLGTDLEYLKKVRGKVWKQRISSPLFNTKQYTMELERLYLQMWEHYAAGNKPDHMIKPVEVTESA

Potency, active:
Cc1cc(-c2ccc(N=Nc3ccc4c(S(=O)(=O)O)cc(S(=O)(=O)O)c(N)c4c3O)c(C)c2)ccc1N=Nc1ccc2c(S(=O)(=O)O)cc(S(=O)(=O)O)c(N)c2c1O 43.7 µM
Nc1c(S(=O)(=O)O)cc(Nc2ccc(Nc3nc(Cl)nc(Nc4ccc(S(=O)(=O)O)cc4)n3)c(S(=O)(=O)O)c2)c2c1C(=O)c1ccccc1C2=O 22.3 µM
CCCCCCCCCCCCC/C=C\[C@@H](O)[C@H](CO)NC(C)=O 25.2 µM
CCCn1c(=O)c(C)cn2nc(N)nc12 31.1 µM
O=C(O)C1=CC(=C(c2ccc(O)c(C(=O)O)c2)c2ccc(O)c(C(=O)O)c2)C=CC1=O 21.8 µM
